Results reported in PubChem BioAssay (NCI).
About 83,000 compounds went through this panel and 20% of them were active in at least one assay; those are over-represented in the sample as a whole.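 Percent growth is the endpoint: 0 to 100 indicates growth inhibition (40 means 60% inhibition), 0 means no net growth, and negative values indicate cell death.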 A number with no mark means an inactive call. Activity calls are given as the source filed them. Rule for the calls: active = growth percent below 10; inactive = the rest.

How the values were obtained:
Test in all cases: NCI-60 one-dose screen, 48 h (100 = growth as untreated, 0 = no growth, -100 = all killed)
Conditions in all cases: 10 µM unless noted
[1] = test system: SK-MEL-2 melanoma
[2] = test system: EKVX NSCLC
[3] = test system: SN12C renal
[4] = test system: UO-31 renal
[5] = test system: TK-10 renal
[6] = test system: ACHN renal
[7] = test system: CAKI-1 renal
[8] = test system: A498 renal
[9] = test system: CCRF-CEM leukemia
[10] = test system: MOLT-4 leukemia
[11] = test system: SR leukemia
[12] = test system: RPMI-8226 leukemia
[13] = test system: OVCAR-8 ovarian
[14] = test system: OVCAR-5 ovarian
[15] = test system: OVCAR-4 ovarian
[16] = test system: SK-OV-3 ovarian
[17] = test system: IGROV1 ovarian
[18] = test system: OVCAR-3 ovarian
[19] = test system: HS 578T breast
[20] = test system: NCI/ADR-RES ovarian

## COC(=O)c1ccc(-n2cc(CCCOS(=O)(=O)c3ccc(F)cc3)nn2)cc1
[1]
  growth: 101%
[2]
  growth: 101%
[3]
  growth: 100%
[4]
  growth: 88.2%
[5]
  growth: 102%
[6]
  growth: 101%
[7]
  growth: 90.6%
[8]
  growth: 84.4%
[9]
  growth: 96.8%
[10]
  growth: 95.7%
[11]
  growth: 87.4%
[12]
  growth: 97.3%
[13]
  growth: 96.2%
[14]
  growth: 98.6%
[15]
  growth: 94.4%
[16]
  growth: 102%
[17]
  growth: 102%
[18]
  growth: 107%
[19]
  growth: 93.6%
[20]
  growth: 106%

## COc1cccc(C2C(C#N)=C(N)Oc3c2ccc2ccccc32)c1 (stereo not given)
[1]
  growth: 40%
[2]
  growth: 53.1%
[3]
  growth: 24.2%
[4]
  growth: 43%
[5]
  growth: 62%
[6]
  growth: 25.8%
[7]
  growth: 30.1%
[8]
  growth: 45.1%
[9]
  growth: 8.64% (active)
[10]
  growth: 12.3%
[11]
  growth: 18.1%
[12]
  growth: 20.7%
[13]
  growth: 21.4%
[14]
  growth: 40.5%
[15]
  growth: 66.2%
[16]
  growth: 40.1%
[17]
  growth: 18.3%
[18]
  growth: -8.8% (active)
[19]
  growth: 52.1%
[20]
  growth: 6.19% (active)

## CCCC[N+]1(C)CCN=C1Cc1ccccc1 (stereo not given)
[1]
  growth: 103%
[2]
  growth: 96.6%
[3]
  growth: 94.4%
[4]
  growth: 95.5%
[5]
  growth: 91.5%
[6]
  growth: 112%
[7]
  growth: 95.8%
[8]
  growth: 97.2%
[9]
  growth: 83.5%
[10]
  growth: 94.6%
[11]
  growth: 94.4%
[12]
  growth: 75.7%
[13]
  growth: 97.2%
[14]
  growth: 103%
[15]
  growth: 109%
[16]
  growth: 109%
[17]
  growth: 106%
[18]
  growth: 103%
[19]
  growth: 97.7%
[20]
  growth: 107%

## Cc1[nH]c(C2CC(c3ccc(C(F)(F)F)c(F)c3)=NN2C)c(C)c1C(=O)NCC(F)(F)F (stereo not given)
[1]
  growth: 107%
[2]
  growth: 87.7%
[3]
  growth: 93.1%
[4]
  growth: 72%
[5]
  growth: 116%
[6]
  growth: 99.3%
[7]
  growth: 81.1%
[8]
  growth: 30.8%
[9]
  growth: 93.6%
[10]
  growth: 72.9%
[11]
  growth: 92.9%
[12]
  growth: 92.4%
[13]
  growth: 94.8%
[14]
  growth: 98.4%
[15]
  growth: 90.9%
[16]
  growth: 105%
[17]
  growth: 79.9%
[18]
  growth: 107%
[19]
  growth: 95.9%
[20]
  growth: 98.8%

## C=CCn1c(SCC(=O)Nc2ccc(C(=O)/C=C/c3ccc(Cl)cc3)cc2)nnc1-c1ccc(Cl)c(Cl)c1
[1]
  growth: 76.6%
[2]
  growth: 79.7%
[3]
  growth: 82.3%
[4]
  growth: 54.4%
[5]
  growth: 86.2%
[6]
  growth: 87.7%
[7]
  growth: 63.5%
[8]
  growth: 83.9%
[9]
  growth: 52.9%
[10]
  growth: 45.5%
[11]
  growth: 57%
[12]
  growth: -34.5% (active)
[13]
  growth: 75.6%
[14]
  growth: 90.5%
[15]
  growth: 86.7%
[16]
  growth: 85.7%
[17]
  growth: 76.4%
[18]
  growth: 83.8%
[19]
  growth: 90.8%
[20]
  growth: 83.9%

## Cc1nc2sc(C(=O)Nc3ccccc3)c(N)c2cc1C(O)c1ccccc1 (stereo not given)
[1]
  growth: 54.8%
[2]
  growth: 51.5%
[3]
  growth: 25.4%
[4]
  growth: 45.7%
[5]
  growth: 59.3%
[6]
  growth: 34.4%
[7]
  growth: 24.8%
[8]
  growth: -8.48% (active)
[9]
  growth: 6.36% (active)
[10]
  growth: 15.1%
[11]
  growth: -5.59% (active)
[12]
  growth: 5.65% (active)
[13]
  growth: 19.2%
[14]
  growth: 33.2%
[15]
  growth: 46.9%
[16]
  growth: 27.3%
[17]
  growth: 27.7%
[18]
  growth: 5.62% (active)
[19]
  growth: 8.01% (active)
[20]
  growth: 15%

## Cn1cc(-c2nc(-c3c[nH]c4c(Cl)nccc34)cs2)c2ccccc21
[1]
  growth: 99.2%
[2]
  growth: 86.7%
[3]
  growth: 94.5%
[4]
  growth: 94.6%
[5]
  growth: 81.2%
[6]
  growth: 107%
[7]
  growth: 87%
[8]
  growth: 77.8%
[9]
  growth: 92.3%
[10]
  growth: 83.9%
[11]
  growth: 73.7%
[12]
  growth: 87.2%
[13]
  growth: 91.1%
[14]
  growth: 120%
[15]
  growth: 86.4%
[16]
  growth: 108%
[17]
  growth: 105%
[18]
  growth: 107%
[19]
  growth: 108%
[20]
  growth: 98%

## O=C1N/C(=N/N=C(c2ccccc2)c2ccccc2)S/C1=C\c1ccc(Br)cc1
[1]
  growth: 96.7%
[2]
  growth: 101%
[3]
  growth: 98%
[4]
  growth: 73.1%
[5]
  growth: 107%
[6]
  growth: 97.7%
[7]
  growth: 77.2%
[8]
  growth: 89.2%
[9]
  growth: 84.4%
[10]
  growth: 106%
[11]
  growth: 83.3%
[12]
  growth: 95.6%
[13]
  growth: 95.6%
[14]
  growth: 102%
[15]
  growth: 96.8%
[16]
  growth: 97.2%
[17]
  growth: 91.9%
[18]
  growth: 102%
[19]
  growth: 95%
[20]
  growth: 103%
